We go through four molecules from PubChem BioAssay (EPA / NIEHS).

The nature of test [1]: ATG_E_Box_CIS: Attagene CIS-FACTORIAL HepG2 Assay for human Enhancer Box (E-box) (AID 2282936). The conditions noted are these: HepG2 E-box cis-reporter transcription, actives raise or lower the signal. The gist of the method:
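HepG2 cells transiently transfected with multiplexed cis-element reporter units, dosed 24 h; reporter mRNA quantified by RT-PCR, 6-FAM labelling, HpaI digestion and capillary electrophoresis. E-box (USF1) signal fitted bidirectionally vs DMSO.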

The nature of test [2]: ATG_M_61_CIS: Attagene CIS-FACTORIAL HepG2 Assay for M61 Transcription Factor (Internal Marker) (AID 2282937). Conditions: HepG2 Attagene CIS-FACTORIAL M61 internal marker reporter; actives raise or lower the signal. The gist of the method: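 Human liver HepG2, transient MRTU transfection (cis promoter elements), 24 h compound. Total RNA → oligo(dT) RT → PCR → FAM label → HpaI → CE. Internal background marker; bidirectional fitting, DMSO = baseline.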

Test [3] in a line: ATG_EGR_CIS: Attagene CIS-FACTORIAL HepG2 Assay for human Early Growth Response 1 (EGR1) (AID 2282938). The conditions noted are these: HepG2 Attagene CIS-FACTORIAL EGR reporter mRNA; actives raise or lower the signal. In short, it runs like this:
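Transient transfection of human HepG2 with multiple cis-regulated reporter units, chemical exposure 24 h, total RNA isolated. Reverse transcription, PCR, fluorescent labelling and capillary electrophoresis quantify reporter transcripts; activity fitted bidirectionally against DMSO.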

Test [4] is described as follows: ATG_M_19_CIS: Attagene CIS-FACTORIAL HepG2 Assay for M19 Transcription Factor (Internal Marker) (AID 2282939). The conditions noted are these: HepG2 Attagene CIS-FACTORIAL M19 internal marker reporter; actives raise or lower the signal. The gist of the method: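 Readout: fluorescent reporter-transcript fragments by capillary electrophoresis after RT-PCR. Human HepG2 liver cells carried transfected MRTU constructs reporting endogenous transcription-factor activity; exposure 24 h. Gain or loss of signal fitted relative to DMSO.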

A short description of test [5]: ATG_Ets_CIS: Attagene CIS-FACTORIAL HepG2 Assay for human Erythroblast Transformation Specific (ETS) (AID 2282941). Conditions: HepG2 ETS cis-reporter transcription, actives raise or lower the signal. The gist of the method:
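After transient cis-reporter transfection, HepG2 cells receive test chemical for 24 h. Reporter mRNA levels, measured by RT-PCR and capillary electrophoresis fluorescence, are analysed bidirectionally relative to the DMSO baseline.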

Test [6] concerns the target Hepatocyte nuclear factor 3-beta (Homo sapiens) (UniProt Q9Y261). Put plainly: ATG_FoxA2_CIS: Attagene CIS-FACTORIAL HepG2 Assay for human Forkhead box A2 (FOXA2) (AID 2282942). Conditions: HepG2 cis-reporter transcription factor activity, 24 h; actives raise or lower the signal. The gist of the method:
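Transient MRTU transfection of HepG2 liver cells; 24 h treatment; total RNA → oligo(dT) RT → PCR → FAM primer extension → HpaI cut → CE. Bidirectional fit vs DMSO.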

Test [7] can be described thus: ATG_FoxO_CIS: Attagene CIS-FACTORIAL HepG2 Assay for human Forkhead box O (FoxO) (AID 2282943). The conditions noted are these: HepG2 Attagene cis-reporter, FoxO element, mRNA; actives raise or lower the signal. In short, it runs like this: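 Transfected HepG2 reporter cells exposed to test chemical for 24 h; reporter RNA measured by reverse transcription, PCR and fluorescent capillary electrophoresis; curves fitted for increases and decreases against DMSO.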

Test [8] is described as follows: ATG_GATA_CIS: Attagene CIS-FACTORIAL HepG2 Assay for human GATA Binding Protein (AID 2282944). The conditions noted are these: HepG2 GATA cis-element reporter, Attagene multiplex mRNA; actives raise or lower the signal. In short, it runs like this: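 Read-out: fluorescent reporter mRNA fragments resolved by capillary electrophoresis after RT-PCR. Human liver HepG2 cells carried transiently transfected cis-regulated reporter constructs; chemicals incubated 24 h; gain or loss of signal fitted relative to DMSO.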

Test [9] is described as follows: ATG_GLI_CIS: Attagene CIS-FACTORIAL HepG2 Assay for human Zinc Finger Protein GLI1 (AID 2282945). Conditions: HepG2, Attagene cis-factorial reporter mRNA, GLI element; actives raise or lower the signal. The gist of the method: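 Transiently transfected HepG2 cells report endogenous transcription factor activity via cis-element-driven reporter units. After 24 h compound exposure, reporter mRNA was measured by RT-PCR with capillary electrophoresis; bidirectional fitting against DMSO baseline.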

The target in test [10] is Bile acid receptor (Homo sapiens) (UniProt Q96RI1). Put plainly: ATG_IR1_CIS: Attagene CIS-FACTORIAL HepG2 Assay for human Nuclear Receptor Subfamily 1 Group H Member 4 (NR1H4), IR1 submotif (AID 2282946). Conditions: IR1 reporter transcription, actives raise or lower the signal. In short, it runs like this:
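HepG2 cells transiently transfected with multiple cis-promoter-driven reporter units to measure endogenous transcription factor activity; 24 h exposure. Reporter mRNA read by RT-PCR, FAM labelling, HpaI digestion and capillary electrophoresis. Bidirectional fit versus DMSO.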

Test [11] is described as follows: ATG_GRE_CIS: Attagene CIS-FACTORIAL HepG2 Assay for human Glucocorticoid Response Elements (GRE) (AID 2282947). The conditions noted are these: HepG2 GRE cis-reporter, Attagene multiplex mRNA; actives raise or lower the signal. The gist of the method:
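Transiently transfected HepG2 cells carrying GRE cis-reporter units (endogenous TF activity) dosed 24 h; reporter mRNA quantified by RT-PCR, 6-FAM labelling, HpaI digestion and capillary electrophoresis. Bidirectional fit versus DMSO baseline.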

Test [12] is described as follows: ATG_ISRE_CIS: Attagene CIS-FACTORIAL HepG2 Assay for human Interferon Regulatory Factor 1 (IRF1) binding to an Interferon-Stimulated Response Element (ISRE) (AID 2282948). The conditions noted are these: HepG2 ISRE cis-reporter (Attagene), mRNA transcription readout; actives raise or lower the signal. The gist of the method: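 Quantitation relies on labelled RT-PCR fragments separated by capillary electrophoresis. Human HepG2 cells bearing cis-promoter reporter constructs were treated 24 h; DMSO served as baseline for bidirectional fitting.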

The nature of test [13]: ATG_M_06_CIS: Attagene CIS-FACTORIAL HepG2 Assay for M06 Transcription Factor (Internal Marker) (AID 2282950). The conditions noted are these: HepG2 Attagene CIS-FACTORIAL M06 internal marker reporter; actives raise or lower the signal. The gist of the method:
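Terse: HepG2, transient MRTU transfection (FuGene 6), 24 h dosing; total RNA, oligo(dT) RT, PCR, FAM label, HpaI cut, capillary electrophoresis; bidirectional fit vs DMSO baseline; background-control endpoint.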

Test [14] concerns the target Hypoxia-inducible factor 1-alpha (Homo sapiens) (UniProt Q16665). The experiment in a line: ATG_HIF1a_CIS: Attagene CIS-FACTORIAL HepG2 Assay for human Hypoxia Inducible Factor 1 (HIF1A) (AID 2282951). Conditions: HepG2 Attagene cis-factorial HIF1a reporter transcription; actives raise or lower the signal. In short, it runs like this: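 Transient MRTU transfection of human HepG2 liver cells, 24 h compound treatment, then total RNA isolation, oligo(dT) reverse transcription, PCR amplification, fluorescent labelling and capillary electrophoresis of reporter fragments. Gain or loss relative to DMSO.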

The target in test [15] is Hepatocyte nuclear factor 6 (Homo sapiens) (UniProt Q9UBC0). Put plainly: ATG_HNF6_CIS: Attagene CIS-FACTORIAL HepG2 Assay for human Hepatocyte Nuclear Factor 6 (HNF6) (AID 2282952). Conditions: HepG2 Attagene cis-factorial HNF6 reporter transcription; actives raise or lower the signal. In short, it runs like this:
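HepG2, transient MRTU transfection (cis promoters); 24 h chemical exposure; total RNA → oligo(dT) RT → PCR → 6-FAM labelling → HpaI cut → CE; bidirectional fit vs DMSO.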

Test [16] has as its target Heat shock factor protein 1 (Homo sapiens) (UniProt Q00613). Put plainly: ATG_HSE_CIS: Attagene CIS-FACTORIAL HepG2 Assay for human Heat Shock Transcription Factor 1 (HSE) (AID 2282953). The conditions noted are these: HepG2 HSE cis-reporter, Attagene RNA transcription; actives raise or lower the signal. The gist of the method: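 Read-out: fluorescence of reporter-specific RT-PCR fragments separated by capillary electrophoresis. HepG2 carrying transfected cis-element reporter units; 24 h dosing; activity fitted in both directions relative to DMSO baseline.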

Test [17] in a line: ATG_MRE_CIS: Attagene CIS-FACTORIAL HepG2 Assay for human Metal Responsive Element (MRE) (AID 2282954). The conditions noted are these: HepG2 MRE cis-reporter transcription, Attagene multiplex; actives raise or lower the signal. In short, it runs like this: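 HepG2 cells transiently transfected with cis-element-driven reporter units; mRNA measured 24 h after dosing. Reporter transcripts quantified by RT-PCR, FAM labelling, HpaI digestion and capillary electrophoresis; bidirectional fit versus DMSO.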

Test [18] is described as follows: ATG_PBREM_CIS: Attagene CIS-FACTORIAL HepG2 Assay for human Phenobarbital-responsive Enhancer Module (PBREM) (AID 2282955). The conditions noted are these: HepG2 PBREM cis-reporter, Attagene multiplexed transcription; actives raise or lower the signal. In short, it runs like this:
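Endogenous transcription factors in human liver HepG2 cells drive a PBREM cis-element reporter, whose transcript level after 24 h treatment is quantified by RT-PCR with capillary electrophoresis; activity fitted in both directions against DMSO.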

Test [19] is described as follows: ATG_ERE_CIS: Attagene CIS-FACTORIAL HepG2 Assay for Estrogen Response Element (ERE) (AID 2282940). Conditions: HepG2 ERE cis-reporter, Attagene RNA transcript; actives raise or lower the signal. In short, it runs like this:
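Readout: reporter mRNA induction by RT-PCR, FAM-labelled primer extension, HpaI digestion and capillary electrophoresis, 24 h after dosing transfected HepG2 cells. Endogenous transcription factors act on cis-element-regulated reporters. Gain or loss fitted against DMSO.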

Test [20] in a line: ATG_M_32_CIS: Attagene CIS-FACTORIAL HepG2 Assay for M32 Transcription Factor (Internal Marker) (AID 2282949).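 Note: background control marker of the multiplexed CIS panel rather than a real target.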 The conditions noted are these: HepG2 Attagene cis-factorial M32 reporter, mRNA; actives raise or lower the signal. In short, it runs like this:
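Fluorescent capillary electrophoresis peaks of HpaI-digested, FAM-labelled RT-PCR reporter products give the signal. Source: transiently transfected human liver HepG2 cells, 24 h after chemical dosing; bidirectional fitting against DMSO.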

Each structure is given as a SMILES string. Calls of active or inactive are those of the source. Rule for the calls: active = hit-call score of the fitted dose curve at least 0.9, where 1 is the maximum; inactive = score below 0.9.

Chain of Hypoxia-inducible factor 1-alpha (Homo sapiens) (Q16665 whole entry, looked up, the tested form may be a part): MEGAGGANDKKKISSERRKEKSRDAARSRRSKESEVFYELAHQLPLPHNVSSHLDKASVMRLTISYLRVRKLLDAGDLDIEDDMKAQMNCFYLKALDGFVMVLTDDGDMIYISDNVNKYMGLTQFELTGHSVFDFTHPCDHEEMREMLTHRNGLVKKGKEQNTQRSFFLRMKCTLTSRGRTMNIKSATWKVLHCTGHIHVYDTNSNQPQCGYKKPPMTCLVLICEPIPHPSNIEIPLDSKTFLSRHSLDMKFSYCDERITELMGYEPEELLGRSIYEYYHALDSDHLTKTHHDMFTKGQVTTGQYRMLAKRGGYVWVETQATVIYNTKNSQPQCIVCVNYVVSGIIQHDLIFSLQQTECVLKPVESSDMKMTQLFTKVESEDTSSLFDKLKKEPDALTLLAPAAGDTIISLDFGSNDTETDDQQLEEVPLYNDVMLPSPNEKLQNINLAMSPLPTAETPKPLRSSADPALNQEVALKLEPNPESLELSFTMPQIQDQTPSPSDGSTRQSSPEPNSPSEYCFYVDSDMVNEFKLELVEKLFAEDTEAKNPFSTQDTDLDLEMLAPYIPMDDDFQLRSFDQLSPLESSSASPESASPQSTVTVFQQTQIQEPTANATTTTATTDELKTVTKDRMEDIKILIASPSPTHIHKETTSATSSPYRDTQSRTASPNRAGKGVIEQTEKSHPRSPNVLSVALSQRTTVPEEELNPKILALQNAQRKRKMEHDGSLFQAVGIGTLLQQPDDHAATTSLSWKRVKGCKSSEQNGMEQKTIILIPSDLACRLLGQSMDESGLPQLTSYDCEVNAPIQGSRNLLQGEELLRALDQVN
Chain of Hepatocyte nuclear factor 3-beta (Homo sapiens) (Q9Y261 whole entry, looked up): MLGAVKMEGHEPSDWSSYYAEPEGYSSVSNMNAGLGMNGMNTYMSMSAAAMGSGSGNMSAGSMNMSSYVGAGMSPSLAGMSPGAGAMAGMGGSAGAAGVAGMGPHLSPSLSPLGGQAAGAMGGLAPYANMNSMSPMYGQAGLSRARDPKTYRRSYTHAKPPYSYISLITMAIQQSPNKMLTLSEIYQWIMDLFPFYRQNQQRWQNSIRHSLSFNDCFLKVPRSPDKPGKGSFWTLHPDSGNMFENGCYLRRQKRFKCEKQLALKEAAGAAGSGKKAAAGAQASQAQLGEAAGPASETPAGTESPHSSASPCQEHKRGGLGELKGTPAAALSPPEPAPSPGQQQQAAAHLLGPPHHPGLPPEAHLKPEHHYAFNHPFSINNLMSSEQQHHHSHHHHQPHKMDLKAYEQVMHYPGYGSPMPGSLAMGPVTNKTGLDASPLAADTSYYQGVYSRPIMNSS
Chain of Heat shock factor protein 1 (Homo sapiens) (Q00613 whole entry, looked up, the tested form may be a part): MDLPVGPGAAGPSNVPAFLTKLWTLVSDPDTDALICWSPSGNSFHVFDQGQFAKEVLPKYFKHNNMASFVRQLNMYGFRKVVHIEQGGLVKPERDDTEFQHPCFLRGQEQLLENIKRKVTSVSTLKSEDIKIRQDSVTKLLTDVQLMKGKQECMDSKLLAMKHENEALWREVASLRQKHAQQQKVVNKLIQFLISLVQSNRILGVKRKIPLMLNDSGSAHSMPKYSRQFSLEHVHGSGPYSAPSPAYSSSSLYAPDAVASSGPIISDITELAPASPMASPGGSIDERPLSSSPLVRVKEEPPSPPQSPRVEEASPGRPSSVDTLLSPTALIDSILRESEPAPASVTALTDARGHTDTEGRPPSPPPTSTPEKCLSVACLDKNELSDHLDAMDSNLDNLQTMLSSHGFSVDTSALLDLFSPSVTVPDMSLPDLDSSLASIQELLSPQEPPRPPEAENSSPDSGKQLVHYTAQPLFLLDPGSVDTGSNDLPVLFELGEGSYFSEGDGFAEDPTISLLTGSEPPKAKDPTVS
Chain of Hepatocyte nuclear factor 6 (Homo sapiens) (Q9UBC0 whole entry, looked up): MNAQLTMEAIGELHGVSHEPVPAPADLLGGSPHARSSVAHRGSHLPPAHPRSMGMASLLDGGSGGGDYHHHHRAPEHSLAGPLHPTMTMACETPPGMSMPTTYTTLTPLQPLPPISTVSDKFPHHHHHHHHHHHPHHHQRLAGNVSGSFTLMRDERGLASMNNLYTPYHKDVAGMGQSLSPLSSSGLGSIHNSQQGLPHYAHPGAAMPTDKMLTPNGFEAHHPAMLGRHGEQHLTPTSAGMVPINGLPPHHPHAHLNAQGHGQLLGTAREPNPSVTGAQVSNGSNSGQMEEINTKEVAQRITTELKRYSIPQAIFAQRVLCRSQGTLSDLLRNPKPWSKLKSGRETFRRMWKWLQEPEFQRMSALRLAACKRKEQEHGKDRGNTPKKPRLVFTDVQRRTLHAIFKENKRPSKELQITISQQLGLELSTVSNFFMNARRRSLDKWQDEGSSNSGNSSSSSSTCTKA
Chain of Bile acid receptor (Homo sapiens) (Q96RI1 whole entry, looked up): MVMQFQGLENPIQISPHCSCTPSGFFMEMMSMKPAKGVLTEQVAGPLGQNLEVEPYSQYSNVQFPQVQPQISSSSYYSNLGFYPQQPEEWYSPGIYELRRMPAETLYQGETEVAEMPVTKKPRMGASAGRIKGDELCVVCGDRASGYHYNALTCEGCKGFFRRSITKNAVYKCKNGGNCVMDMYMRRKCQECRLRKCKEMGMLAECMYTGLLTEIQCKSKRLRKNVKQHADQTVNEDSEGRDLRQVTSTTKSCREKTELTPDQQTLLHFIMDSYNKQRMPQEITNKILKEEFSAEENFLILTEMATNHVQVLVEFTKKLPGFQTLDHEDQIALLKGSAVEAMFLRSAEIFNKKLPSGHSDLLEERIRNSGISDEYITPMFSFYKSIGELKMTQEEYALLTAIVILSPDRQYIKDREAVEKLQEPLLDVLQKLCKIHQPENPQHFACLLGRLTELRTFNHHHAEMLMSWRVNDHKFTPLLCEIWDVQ

Consider `CCc1cc(SCc2sc(-c3ccc(C(F)(F)F)cc3)nc2CN2CCN(c3ccc(OC)cc3)CC2)ccc1OCC(=O)O`, for which the AC50 is 11 µM (active) in [1]; 15.8 µM (active) in [3]; 3.93 µM (active) in test [10]; 14 µM (active) in [12]; 15.3 µM (active) in test [14]; 18.1 µM (active) in test [16]. Besides, the AC50 in [17] was 8.53 µM (active); in [18], 17 µM (active). Further, the molecule was called inactive in [2], in test [4], in [5], in test [6], in test [7] and in test [8]. In addition, the call in [9], in [11], in test [13] and in test [15] was inactive.
With `O=C(NS(=O)(=O)/C=C/c1ccccc1)c1ccc(F)cc1Cl`, the outcome in [1], in test [2], in test [3], in test [4], in test [19] and in test [5] was inactive. Further, the result in test [6], in test [7], in test [8], in [9], in test [12] and in test [13] was inactive. Further, the call in test [14], in test [15], in test [16], in [17] and in [18] was inactive.
`Fc1ccccc1[C@@H](F)COC1CCC(Nc2ncnc3[nH]ncc23)CC1` (stereo partly drawn): the half-maximal activity concentration (AC50) was 177 µM (active) in test [1]; 5.72 µM (active) in test [3]; 100 µM (active) in test [12]; 2.96 µM (active) in test [14]; 157 µM (active) in test [16]; 103 µM (active) in test [17]. In test [18], the AC50 was 26.2 µM (active). Also, the call in test [2], in test [4], in [5], in test [6], in test [7] and in [8] was inactive. The result in [9], in [10], in test [11], in test [20], in test [13] and in test [15] was inactive.
For the molecule `CCn1nc(Cc2ccccc2)cc1C1CCN(C[C@H]2C[C@H](N(C)[C@@H](C(=O)O)C(C)C)C[C@@H]2c2cccc(F)c2)CC1`, the AC50 in [1] was 79.3 µM (active); in test [3] it was 155 µM (active); in test [19], 5.55 µM (active); in test [12], 100 µM (active); in test [14] it was 26.6 µM (active). For the same molecule, the result in test [2], in test [4], in test [5], in test [6], in [7] and in [8] was inactive. Also, the outcome in [9], in [11], in test [20], in [13], in test [15] and in test [16] was inactive. Also, the call in test [17] and in [18] was inactive.

By AC50 is commonly meant the concentration at which the activity in the assay is half-maximal.
